# Shown are actives, neighbours in structure and some others; about 6.1% of the full set was active somewhere.
# RORgamma inh: ROR gamma (mouse) transcription inhibition; P51450; AID 2551; actives 5.4% (n = 310,000); Potency, µM (top dose mostly 53.6 µM), for the others: at the highest dose activity change, negative = inhibition, actives largely listed as inhibitors; Drosophila S2 Gal4-RORgamma UAS-luciferase reporter, 20 h; note: % is set by controls: 0 for no effect and ±100 for the full control effect; nearly all actives have a fitted effect of over 60% in size
# Target sequence (P51450 whole entry, looked up, the tested form may be a part): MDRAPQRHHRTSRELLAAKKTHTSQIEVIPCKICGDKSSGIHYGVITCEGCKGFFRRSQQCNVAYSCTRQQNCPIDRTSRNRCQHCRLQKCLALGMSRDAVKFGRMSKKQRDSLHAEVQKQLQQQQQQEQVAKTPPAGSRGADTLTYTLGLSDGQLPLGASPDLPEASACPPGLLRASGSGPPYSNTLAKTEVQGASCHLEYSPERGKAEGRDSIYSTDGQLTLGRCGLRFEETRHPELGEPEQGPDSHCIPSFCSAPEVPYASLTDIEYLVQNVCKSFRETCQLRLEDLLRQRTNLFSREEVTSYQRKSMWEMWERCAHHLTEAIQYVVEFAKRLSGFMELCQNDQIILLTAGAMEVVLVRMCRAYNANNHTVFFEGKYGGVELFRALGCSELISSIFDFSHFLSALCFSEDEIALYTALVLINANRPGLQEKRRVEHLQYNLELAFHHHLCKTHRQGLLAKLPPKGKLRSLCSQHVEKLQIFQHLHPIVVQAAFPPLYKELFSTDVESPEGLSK
#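 Compounds are pin-transferred onto Drosophila Schneider cells expressing a copper-inducible Gal4–ROR gamma transactivation domain fusion. After 1 hr, copper sulfate is added to 700 uM final; luciferase is read 20 hr later.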
# TGFb SMAD3 inh: TGF-b pathway inhibition; HepG2 CAGA-GFP TGF-b/SMAD3 reporter, GFP fluorescence, 18 h; TGF-beta stimulated, 500 pg/mL final; Potency, µM (highest dose often 46.1 µM), without a hit: at the top dose activity, negative = inhibition, actives largely listed as inhibitors; actives 1.2% (n = 410,000); AID 588855; note: % is set by controls: 0 for no effect and ±100 for the full control effect; nearly all actives have a fitted effect of over 65% in size
#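 Using HEPG2 CAGA-GFP reporter cells at 1000 cells/well, we pinned test compounds, stimulated with recombinant TGF-beta (500 pg/mL final) and measured total well GFP after 18 h.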
# Gal4-VP16 FLuc: counter-screen for ROR gamma inhibitors: Gal4-VP16 reporter; Drosophila S2 Gal4-VP16 UAS-luciferase, luminescence, 20 h; Potency, µM (series often up to 53.6 µM), without a hit: at the highest dose activity, negative = inhibition, most hits filed as inhibitors; actives 3.5% (n = 310,000);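 note: Gal4-VP16 expression switched on by copper sulfate through the metallothionein promoter; % is set by controls: 0 for no effect and ±100 for the full control effect; nearly all actives have a fitted effect of over 50% in size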
# ATXN2 expr inh: inhibitors of ATXN2 expression; HEK-293 ATXN2-luciferase reporter, luminescence, 24 h; Potency, µM (doses to about 57 µM), for the others: at the top dose activity change, negative = inhibition, hits mostly inhibitors; actives 0.72% (n = 360,000); AID 1745845; note: % is set by controls: 0 for no effect and ±100 for the full control effect; nearly all actives have a fitted effect of over 55% in size
#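 ATXN2-luciferase reporter cells (luciferase flanked by upstream and downstream ATXN2 gene portions) were treated 24 h at 37 °C with compounds at up to 57 uM. SteadyGlo luminescence gave expression; GF-AFC fluorescence gave viability.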
# S2 tox: reduces viability in counter-screen for ATXN expression inhibitors | Potency, µM (top dose mostly 56.7 µM), usual class: cytotoxic | S2 cells (HEK-293 line with an ATXN2-luciferase reporter) viability, CellTiter-Fluor protease fluorescence, 24 h | AID 651635 | actives 0.49% (n = 400,000); note: nearly all actives have a fitted effect of over 40% in size
# HepG2 viability: HepG2 cytotoxicity, counter-screen for TGF-b inhibitors; HepG2 CAGA-GFP viability, ATP luminescence, 18 h; Potency, µM (highest dose often 46.1 µM), for the others: at the top dose activity change, negative = cytotoxicity, usual class: cytotoxic; actives 0.76% (n = 410,000)
#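 CellTiter-Glo luminescence gave cytotoxicity after 18 hours at 37 degrees C. The cells were HepG2 CAGA-GFP in 1% FBS DMEM, stimulated with 500 pg/mL TGF-beta after compound addition. %Activity was normalised to no-cell wells (complete cell-killing) and DMSO (no toxicity), and curves were fitted and classified.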
# An asterisk follows results filed as active; i = inactive; u = inconclusive; x = no result given; ! = not confirmed by another sample; [ ] = another dose, or the depositor's remark. Calls come from the whole dose curve; as a rule, active = well fitted curve in the direction sought with a large enough effect; inconclusive = small, poorly fitted or top-dose-only effect, or another doubt; inactive = no such curve, though single readings can be large; an effect the other way counts as inactive or inconclusive. Potency is the fitted concentration of half-maximal effect.
SMILES,RORgamma inh,TGFb SMAD3 inh,Gal4-VP16 FLuc,ATXN2 expr inh,S2 tox,HepG2 viability
C[C@]12C/C(=C/O)C(=O)C[C@@H]1CC[C@@H]1[C@@H]2CC[C@@]2(C)[C@H]1CC[C@]2(C)O,-17%,x,-13%,u,u,x
CC(C)c1ccc(NC(=O)Nc2nc(C(N)CCc3ccccc3)cs2)cc1 (centres undefined),x,u,x,28µM*,28µM*,7.9µM*
CNC(=O)COC(=O)c1ccc(-c2nc3ccccc3s2)s1,0.5µM*,-1%,0.32µM*,8%,i,-15%
COC(=O)c1cn(Cc2ccc(F)cc2)c2ccccc12,x,8%,x,x,i,9%
CCNCCNc1ccc([N+](=O)[O-])c2cccnc12,2.8µM*,-25%,20µM*,-37%,u,-27%
C=C1C(=O)OC2C1CCC(C)C1(O)C=CC(=O)C21C (centres undefined),x,u,x,11µM*,11µM*,-35%
CC(C(=O)c1ccccc1)N(C)C (centres undefined),x,x,x,10%,i,x
CN(Cc1ccc(OC(F)F)cc1)Cc1nc2c(Br)cc(Br)cc2c(=O)[nH]1,3.2µM*,u,13µM*,2%,x,-32%
CCN(CC)C(=O)c1ccc(NC(=O)c2cccc(C(F)(F)F)c2)cc1,34%,-13%,-16%,-11%,i,-13%
CC(Cc1ccc(C(C)(C)C)cc1)CN1CCCCC1 (centres undefined),-7%,x,-2%,x,x,x
Cc1c(C=C2C(=O)N(C)C(=S)N(C)C2=O)c2ccccc2n1CC(=O)NCC1CCCO1 (centres undefined),-26%,0%,2%,-14%,i,1%
O=C(Cc1coc2cc3c(cc12)CCC3)OCC(=O)N1CCCC1=O,-30%,-5%,u,u,i,-16%
Cc1ccc(S(=O)(=O)c2nc(-c3ccccc3Cl)oc2N(C)C2CCN(C)CC2)cc1,x,u,x,-33%,u,11µM*
CN1C(=O)/C(=C/C=C/c2ccco2)C(=O)NC1=S,-11%,u,-2%,3%,i,-11%
CCOC(=O)[C@]12Cc3cc(C)ccc3[C@H]1N(Cc1ccccc1)C(=O)c1cc(OC)ccc12,x,x,x,u,32µM*,x
O=C1NC(=O)N(Cc2ccccc2)C(=O)/C1=C\C=C\c1ccco1,u,10µM*,-4%[10 µM],x,i,-15%
c1ccc(CNc2c3c(nc4ccccc24)CCC3)cc1,-2%,u,-22%,18µM*,u,-29%
COc1ccc(NC(=O)C(=O)NNC(=O)C(C)Oc2ccc(Cl)cc2Cl)cc1 (centres undefined),5µM*,3%,u,-17%,i,-22%
CCOC(=O)[C@]12Cc3cc(OC)ccc3[C@H]1N(C)C(=O)c1cc(OC)ccc12,x,x,x,u,14µM*,x
CCCCC(CC)COC(=O)c1ccc(C(=O)OCC(CC)CCCC)c(C(=O)OCC(CC)CCCC)c1 (centres undefined),1%,x,-16%,x,x,x
O=C(Nc1ccc(Cl)c(C(F)(F)F)c1)C1CCCN(S(=O)(=O)c2cccc3cccnc23)C1 (centres undefined),x,u,x,x,x,-25%
COc1cc([N+](=O)[O-])c2nc(C)ccc2c1[N+](=O)[O-],x,u,x,-25%,28µM*,-72%
O=C(Nc1ccccc1)c1ccccc1I,26%,x,-12%,x,x,x
COc1cccc(C(=O)C2CCCN(Cc3ccccn3)C2)c1 (centres undefined),3.5µM*,-26%,u,x,i,-5%
Cc1cc(C)nc(N/N=C/C2=C(O)CC(c3ccccc3)CC2=O)n1 (centres undefined),u,x,-19%,x,x,x
SMILES,RORgamma inh,TGFb SMAD3 inh,Gal4-VP16 FLuc,ATXN2 expr inh,S2 tox,HepG2 viability
C=CCC1([C@H](C)CCC)C(=O)NC(=O)NC1=O,x,x,x,9%[116 µM],i,x
O=c1[nH]c2cc(Cl)ccc2n1C1CCNCC1,x,x,x,1%,i,x
COc1ccc(-c2nc3ccccc3c(=O)n2-c2ccc(OC)cc2)cc1,4%,-5%,7%,-16%,i,-8%
O=C(Cl)C(Cl)(Cl)Cl,-3%,x,2%,x,x,x
CC(C)CC(N)c1csc(NC(=O)Nc2ccccc2-c2ccccc2)n1 (centres undefined),x,u,x,-27%,25µM*,-97%
CC[N+](=O)[O-],-3%,x,5%,x,x,x
Cc1ccc(/C=C/C2=NN(Cc3ccc(Cl)c(Cl)c3)C(=O)CC2)cc1,10%,11µM*,17%,-9%,i,-18%
CC12CC[C@H]3[C@@H](CCC4(O)C[C@H](O)CCC34/C=N/NC(=O)Cc3ccccc3)C1(O)CCC2C1=CC(=O)OC1 (some centres undefined),15%,-23%,3%,u,i,-41%
COc1ccc(-c2nc3ccccc3c(=O)n2-c2nccs2)cc1,6.3µM*,-5%,u,x,x,-32%
CCOC(=O)C1OC1(C)c1ccccc1 (centres undefined),2%,x,-4%,x,x,x
O=Cc1cn(Cc2ccc(Br)cc2)c2ccccc12,40%,1µM*,-6%,u,u,-46%
Cc1ncc(CN2CCCC(C(=O)c3cccc(OC(C)C)c3)C2)s1 (centres undefined),u,-10%,26%,-23%,i,-22%
CCCCCCCSc1cc(OC)c(CCN(C)C)cc1OC,u,u,u,22µM*,x,-121%
COc1cc2cc(c1Cl)N(C)C(=O)C[C@H](OC(=O)C(C)C)[C@]1(C)O[C@H]1[C@H](C)[C@@H]1C[C@@](O)(NC(=O)O1)[C@H](OC)C=CC=C(C)C2,x,x,x,-28%,x,x
CCCCc1ccc(C(=O)O)nc1,7.1µM*,5%,8.9µM*,0%,i,-4%
CC12CCC3C4CCC(=O)C(O)=C4CCC3C1CCC2OC(=O)CCC1CCCC1 (centres undefined),2%,x,1%,x,x,x
COc1c(C)cc(C(=O)C2CCCN(Cc3ccccn3)C2)cc1C (centres undefined),2µM*,u,10µM*,-7%,i,-20%
C/C(=N\NC(=O)c1ccccc1)c1c(O)n(C2CCCCC2)c(=O)[nH]c1=O,10µM*,-11%,20µM*,x,i,-11%
O=C(NCCc1ccc(F)cc1)C(=O)NCC(c1cccs1)S(=O)(=O)c1ccc(Cl)cc1 (centres undefined),x,-11%,x,u,u,-18%
CCCCCCC(C)(C)c1ccc([C@@H]2C[C@H](O)CC[C@H]2CCCO)c(O)c1,x,13µM*,x,14µM*,10µM*,10µM*!
CC(Oc1ccc(Cl)cc1Cl)C(=O)Nc1ccc(S(=O)(=O)Nc2cnc3ccccc3n2)cc1 (centres undefined),14%,u,-19%,5%,i,7%
C/C(=N\NC(=O)c1ccccc1O)c1c(O)n(Cc2ccccc2)c(=O)[nH]c1=O,16µM*,-17%,-16%,x,i,-1%

# Compound activity: PubChem, National Center for Advancing Translational Sciences (NCATS)
